The values below come from the OligoGym collection.
Note: reference of the scale not given here.

The first experiment deals with IL16. Briefly: pooled miR-30 sensor sort-seq; sequence = guide strand. To be noted: shRNA.
Consider TTTCTAGATCTGCTCCTCCTGC, for which the sensor-assay potency score (higher = more potent) was -0.608.
In turn, TTTCTCCTGATGACAATCGTGA showed a sensor-assay potency score (higher = more potent) of -0.801.
On the same count and under the same terms, as for TAGATCAGGAACACTGCTGGGC, the figure is 0.521.

A further experiment deals with IL18RAP. The description is as above. The settings on record: shRNA.
Regarding TTTCTGTTCTACTGAGTCCTTT, the sensor-assay potency score (higher = more potent) was -0.456.
The same measure, in the same setting: in the case of TTTGAATTTCCTATCAGCCTGA it was 0.608; in that of TTAACTTCTAAAATCATCTTGA, 1; in that of TCATCTTGACACAACAGGCTAC, 0.09.
The same measure, in the same setting: in the case of TTTCAGTGTTTGATCATCCAAG it was -0.42; in that of ATAAACTTCATCCACTACGATT, -1.45.
TTCTGTTCTACTGAGTCCTTTC: the sensor-assay potency score (higher = more potent) was -0.716.
Same read-out and setting: as for TTGTAGTTCAAAGATACTGGGT, the figure is -0.0545.
On the same count and under the same terms, in the case of TATTTTCTGATTCTGCTCGGAC it was -0.239.
On the same count and under the same terms, in the case of TTGTTTTCTAAAACATCAGGAA it was -0.521; in that of TCTCACTTGAACAACAGCTCTG, 0.299.
Sequence TTGGACATCAGATAGGTCGTTA registered a sensor-assay potency score (higher = more potent) of 0.111.

The target of a further experiment is IL32. The description is as above. The settings on record: shRNA.
For TTGCGGGATCCTCAACATCCGG, the sensor-assay potency score (higher = more potent) is -1.68.
The same measure, in the same setting: in the case of ATAAAATCTTTCTATGGCCTGG it was -0.133.
Same read-out and setting: as for TTTTTCAAGTAGAGGAGTGAGC, the figure is -0.743; as for TTTATCATAAAATCTTTCTATG, -1.15.
Still for that read-out and setting: in the case of TAGGACTGGAAAGAGGACATGA it was 0.275.
TAGGACTTGTCACAAAAGCTCT showed a sensor-assay potency score (higher = more potent) of -1.15.
On the same count and under the same terms, as for TGAAGTCGTCCTCCAGCTCTGC, the figure is -1.04; as for TGCGGGATCCTCAACATCCGGG, -0.63.
The same measure, in the same setting: as for TTTTATCATAAAATCTTTCTAT, the figure is -0.484; as for TTTGAAGTCGTCCTCCAGCTCT, -0.749.
Still for that read-out and setting: in the case of TAGAGGAGTGAGCTCTGGGTGC it was -1.21.
TAAAATCTTTCTATGGCCTGGT showed a sensor-assay potency score (higher = more potent) of 0.537.

The target in another experiment is IL5. The description is as above. The settings on record: shRNA.
TTACTCTCCGTCTTTCTTCTCC yielded a sensor-assay potency score (higher = more potent) of 0.308.
Same read-out and setting: in the case of TTCTTTATTAAGGACAAGTTTT it was -1.48.
Same read-out and setting: as for TTTTGAATAGTCTTTCCACAGT, the figure is -0.99; as for TTTGACTCTCCAGTGTGCCTAT, -0.108; as for TATTTCTTTATTAAGGACAAGT, -0.457.
On the same count and under the same terms, as for TACACCAAGAAACTCTTGCAGG, the figure is -0.92; as for TCTTTCACCAATGCACTTGTGG, -0.0823.
As for TTCTTCAGTGCACAGTTGGTGA, the sensor-assay potency score (higher = more potent) is -1.09.
Same read-out and setting: in the case of TTGAATAGTCTTTCCACAGTAC it was 0.569.
Still for that read-out and setting: as for TTGCACAGTTTGACTCTCCAGT, the figure is -0.479; as for TACAGGAACAGGAATCCTCAGA, -0.449.
Still for that read-out and setting: in the case of TTTTATGTACAGGAACAGGAAT it was -1.18.
